The text below walks through data of PubChem BioAssay (Tox21).

Several values for one entry are separate records, joined by “and”; a condition that tells them apart may be missing. Equal entries are not always repeated. Records with an inconclusive call do not appear. Activity calls are given as the source filed them. Calls follow the shape of the full dose curve.
% is scaled to controls: 0 for no effect and ±100 for the full control effect; potency is read from the fitted curve at half-maximal effect.

This assay in a line: qHTS assay to identify small molecule agonists of the hypoxia (HIF-1) signaling pathway - cell viability counter screen (AID 1224844). Also: nearly all actives have a fitted effect of over 50% in size. The conditions noted are these: HRE-bla ME-180 viability, CellTiter-Glo luminescence, 17 h; series mostly up to 76.8 µM; activity change, negative = cytotoxicity: at the top concentration. An excerpt: National Center for Advancing Translational Sciences [NCATS]
NIH Chemical Genomics Center [NCGC]
U.S. Environmental Protection Agency [EPA]
National Institutes of Environmental Health Sciences [NIEHS]
National Toxicology Program [NTP]
U.S. Food and Drug Administration [FDA]
Hypoxia-inducible factor-1 (HIF-1) is the major hypoxia-regulated transcription factor that controls cellular responses to low oxygen concentration. HIF-1 is composed of two subunits: hypoxia responsive HIF-1-alpha and constitutively expressed HIF-1-beta, which is also known as aryl hydrocarbon receptor nuclear translocator. During hypoxic conditions, HIF-1-alpha heterodimerizes with HIF-1-beta and translocates into the nucleus where the HIF-1 complex binds to the hypoxia-response element (HRE) and activates expression of target genes such as VEGF (vascular endothelial growth factor). The HIF-1 pathway is essential to normal growth and development, and is involved in the pathophysiology of cancer, inflammation, and ischemia.
Using a beta-lactamase reporter-gene under control of the hypoxia response element, a cell-based assay [CellSensor(TM) HRE-bla ME-180 from Life Technologies, Carlsbad, CA] was used to measure hypoxia-induced signaling. Tox21 10K library compounds were measured for their ability to induce the reporter gene activity. The cytotoxicity of the Tox21 compound library against HRE-bla ME-180 cell line was tested in parallel by measuring cell viability using CellTiter-Glo assay (Promega, Madison, WI) in the same assay wells.
Tox21 Assay Protocol Summary:
HRE-bla ME-180 cells were dispensed at 2,000 cells per well in 6 uL of assay medium containing 0.5% dialyzed FBS into black wall/clear-bottom 1536-well plates using a Multidrop Combi (Thermo Scientific, Waltham, MA) dispenser. After the assay plates were incubated at 37C and 5% CO2 for 5 hrs, 23 nL of compounds dissolved in DMSO, positive controls or DMSO only was transferred to each well of the assay plate using a Pintool station (Kalypsys, San Diego, CA). The assay plates were incubated at 37C and 5% CO2 for 17 hrs. One uL of LiveBLAzerTM B/G FRET substrate (CCF4-AM) (Life Technologies) was added to each well using a Flying Reagent Dispenser (FRD, Aurora Discovery, San Diego, CA). After 2 hr incubation at room temperature, fluorescence intensity (405 nm excitation, 460 nm and 530 nm emissions) was measured using an Envision plate reader (PerkinElmer, Shelton, CT). For cytotoxicity, 4 ul/well of CellTiter-Glo reagent was added into the assay plates using an FRD. After 30 min incubation at room temperature, the luminescence intensity was measured using a ViewLux plate reader (PerkinElmer).
On the technique in general: qHTS replaces the single test concentration by a dilution series.
With `C=C(Cl)Cl`, the “activity change, negative = cytotoxicity” value is -2.59% (inactive).

For the compound `CCC(C)(C)c1ccc(O)c(C(C)(C)CC)c1`, the Potency is 19.3 µM (active) and 24.5 µM (active).

Consider `CC(=O)NNc1ccccc1`, for which the “activity change, negative = cytotoxicity” value is -5.74% (inactive).

Turning to `O=C([O-])c1ccccn1.O=C([O-])c1ccccn1.O=C([O-])c1ccccn1.[Cr+3]`, the “activity change, negative = cytotoxicity” value was -0.448% (inactive).

In the case of `C=C(C)C(=O)OCCCCOC(=O)C(=C)C`, the “activity change, negative = cytotoxicity” value is 11.1% (inactive).

In the case of `COC1CC(=C(c2cccs2)c2cccs2)C[N+](C)(C)C1` (stereo not given), the “activity change, negative = cytotoxicity” value is -2.26% [at 35.3 µM] (inactive).

Take `CC(C)C1(C)N=C(c2ncccc2C(=O)O)NC1=O` (stereo not given): the “activity change, negative = cytotoxicity” value is 8.34% (inactive).

With `O=CC=O`, the “activity change, negative = cytotoxicity” value is 6.47% (inactive).

With `Cc1ncc(C[n+]2csc(CCO)c2C)c(N)n1`, the “activity change, negative = cytotoxicity” value is -0.741% (inactive).

Consider `O=C1NC(=O)C(=O)C(=O)N1`, for which the “activity change, negative = cytotoxicity” value was 7.3% (inactive).

Regarding `CC1(C)[C@H](C(=O)O[C@H](C#N)c2cccc(Oc3ccccc3)c2)[C@@H]1C=C(Br)Br`, the Potency entry was “inactive”.

For `CCCC[N+](CCCC)(CCCC)CCCC`, the “activity change, negative = cytotoxicity” value was 8.86% (inactive).

In the case of `COP(=O)(OC)OC(Br)C(Cl)(Cl)Br` (stereo not given), the Potency is 43.6 µM (active).

`O=[N+]([O-])/C=C/c1ccccc1`: the Potency is 24.9 µM (active) and 54.9 µM (active).

With `O=[N+]([O-])c1cc(Cl)c(Cl)cc1Cl`, the “activity change, negative = cytotoxicity” value is -9.97% (inactive).

For `C[CH2][Hg][S]c1ccccc1C(=O)O`, the Potency was 616 nM (active) and 1.9 µM (active).

`O=P(OCC(Br)CBr)(OCC(Br)CBr)OCC(Br)CBr` (stereo not given): the Potency entry was “inactive”.

As for `NP(N)(=O)NC(=O)c1ccc(F)cc1`, the “activity change, negative = cytotoxicity” value was -3.7% [at 35.3 µM] (inactive).

Take `CC(C)(C)NCC(O)c1cc(Cl)c(N)c(C(F)(F)F)c1` (stereo not given): the “activity change, negative = cytotoxicity” value was 6.3% [at 35.3 µM] (inactive).

`C=CCc1ccc(OC(=O)Cc2ccccc2)c(OC)c1`: the “activity change, negative = cytotoxicity” value is -2.82% (inactive).

`Cc1ccc2c(C)cccc2c1`: the “activity change, negative = cytotoxicity” value was -0.892% (inactive).

As for `OCC1CO1` (stereo not given), the Potency result is “inactive”.

In the case of `c1ccc2c(c1)-c1cccc3cccc-2c13`, the Potency result is “inactive”.

For `Cc1ccc(N)c(C)c1`, the Potency result is “inactive”.

As to `NC(=S)c1c(Cl)cccc1Cl`, the “activity change, negative = cytotoxicity” value is 0.5% (inactive).

Regarding `FC(F)OC(F)(F)C(F)Cl` (stereo not given), the “activity change, negative = cytotoxicity” value is 5.14% (inactive).

For the compound `CN(C)C(=O)Nc1cccc(OC(=O)NC(C)(C)C)c1`, the “activity change, negative = cytotoxicity” value is 6.29% (inactive).

On to `O=C(Cl)OCCOCCOC(=O)Cl`, for which the “activity change, negative = cytotoxicity” value was 14.4% (inactive).

In the case of `COc1ccccc1N1CCNCC1`, the “activity change, negative = cytotoxicity” value was -0.148% [at 35.3 µM] (inactive).

Regarding `O=C(NCNC(=O)NC1C(=O)NC(=O)N1CO)NC1C(=O)NC(=O)N1CO` (stereo not given), the “activity change, negative = cytotoxicity” value is -3.97% (inactive).

For `CCOc1cccc(C2(N3CCN(c4ccccc4)CC3)CCC(C)CC2)c1` (stereo not given), the “activity change, negative = cytotoxicity” value is 2.85% (inactive).

Regarding `ClCc1ccccc1Cl`, the “activity change, negative = cytotoxicity” value is 2.21% (inactive).

With `C=CCSSCC=C`, the “activity change, negative = cytotoxicity” value is -3.54% (inactive).

On to `CCOC(C(=O)OCCN(C)C)(c1ccccc1)c1ccccc1`, for which the “activity change, negative = cytotoxicity” value is -9.34% [at 35.3 µM] (inactive).

Take `CCC(=O)O[C@@H]1C=C2CCC3C(CCC4(C)C3CC[C@@H]4OC(=O)CC)C2CC1` (stereo not given in full): the “activity change, negative = cytotoxicity” value was -13.7% [at 35.3 µM] (inactive).

For `COc1ccc(C(O)(c2cncnc2)C2CC2)cc1` (stereo not given), the “activity change, negative = cytotoxicity” value was 9.66% (inactive).

Consider `O=C(O)COc1cc(Cl)c(Cl)cc1Cl`, for which the Potency entry was “inactive”.

In the case of `CCCBr`, the “activity change, negative = cytotoxicity” value is -20.2% (inactive).

Consider `COc1ccc(C(=O)c2c(C)n(CCN3CCOCC3)c3ccccc23)cc1`, for which the “activity change, negative = cytotoxicity” value was 0.761% [at 35.3 µM] (inactive).

As to `CCc1ccccc1N`, the “activity change, negative = cytotoxicity” value is 4.34% (inactive).
